Measurements: the supplement of paper PMC8728848
This excerpt belongs to a sample that is enriched for the strongest signals.

Tests used:
Experiment in all cases: glycan array binding signal (z-score within array); higher = stronger binding
Conditions in all cases: glycan notation: IUPAC condensed, linker removed
[1] = molecular target: Fuc(a1-2)Gal(b1-4)GlcNAc(b1-3)Gal(b1-4)GlcNAc
Outline: (§1)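 Negative Z-scores can be read as non-binding. The Z-score is calculated within each array and then averaged across arrays of one protein sequence at different concentrations or buffers and across linkers. Arrays, 3228 in all, were curated from the Consortium for Functional Glycomics database and kept only where the protein sequence was available.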

[2] = molecular target: Fuc(a1-2)Gal(b1-4)GlcNAc(b1-3)Gal(b1-4)GlcNAc(b1-2)Man(a1-3)[Fuc(a1-2)Gal(b1-4)GlcNAc(b1-3)Gal(b1-4)GlcNAc(b1-2)Man(a1-6)]Man(b1-4)GlcNAc(b1-4)GlcNAc
Outline: as §1

[3] = molecular target: Fuc(a1-2)Gal(b1-4)[Fuc(a1-3)]GlcNAc
Outline: as §1

[4] = molecular target: Fuc(a1-2)Gal(b1-4)[Fuc(a1-3)]GlcNAc(b1-2)Man(a1-3)[Fuc(a1-2)Gal(b1-4)[Fuc(a1-3)]GlcNAc(b1-2)Man(a1-6)]Man(b1-4)GlcNAc(b1-4)[Fuc(a1-6)]GlcNAc
Outline: as §1

[5] = molecular target: Fuc(a1-2)Gal(b1-4)[Fuc(a1-3)]GlcNAc(b1-2)[Fuc(a1-2)Gal(b1-4)[Fuc(a1-3)]GlcNAc(b1-4)]Man(a1-3)[Fuc(a1-2)Gal(b1-4)[Fuc(a1-3)]GlcNAc(b1-2)Man(a1-6)]Man(b1-4)GlcNAc(b1-4)GlcNAc
Outline: as §1

[6] = molecular target: Fuc(a1-2)Gal(b1-4)[Fuc(a1-3)]GlcNAc(b1-3)GalNAc
Outline: as §1

[7] = molecular target: Fuc(a1-2)Gal(b1-4)[Fuc(a1-3)]GlcNAc(b1-3)[Neu5Ac(a2-6)Gal(b1-4)GlcNAc(b1-6)]Gal(b1-4)Glc
Outline: as §1

[8] = molecular target: Fuc(a1-2)Gal6S(b1-4)Glc6S
Outline: as §1

[9] = molecular target: Fuc(a1-2)[Gal(a1-3)]Gal(b1-4)GlcNAc(b1-2)Man(a1-3)[Fuc(a1-2)[Gal(a1-3)]Gal(b1-4)GlcNAc(b1-2)Man(a1-6)]Man(b1-4)GlcNAc(b1-4)GlcNAc
Outline: as §1

[10] = molecular target: Fuc(a1-2)[Gal(a1-3)]Gal(b1-4)[Fuc(a1-3)]GlcNAc(b1-3)GalNAc
Outline: as §1

[11] = molecular target: Fuc(a1-2)[GalNAc(a1-3)]Gal(b1-3)GlcNAc
Outline: as §1

[12] = molecular target: Fuc(a1-2)[GalNAc(a1-3)]Gal(b1-3)GlcNAc(b1-2)Man(a1-3)[Fuc(a1-2)[GalNAc(a1-3)]Gal(b1-3)GlcNAc(b1-2)Man(a1-6)]Man(b1-4)GlcNAc(b1-4)[Fuc(a1-6)]GlcNAc
Outline: as §1

[13] = molecular target: Fuc(a1-2)[GalNAc(a1-3)]Gal(b1-4)GlcNAc(b1-3)Gal(b1-4)GlcNAc
Outline: as §1

[14] = molecular target: Fuc(a1-2)[GalNAc(a1-3)]Gal(b1-4)[Fuc(a1-3)]GlcNAc(b1-3)GalNAc
Outline: as §1

[15] = molecular target: Fuc(a1-3)[GalNAc(b1-4)]GlcNAc
Outline: as §1

[16] = molecular target: Gal(a1-3)Gal(b1-3)[Fuc(a1-4)]GlcNAc(b1-2)Man(a1-3)[Gal(a1-3)Gal(b1-3)[Fuc(a1-4)]GlcNAc(b1-2)Man(a1-6)]Man(b1-4)GlcNAc(b1-4)GlcNAc
Outline: as §1

[17] = molecular target: Gal(b1-3)Gal(b1-4)GlcNAc
Outline: as §1

[18] = molecular target: Gal(b1-3)GalNAc
Outline: as §1

[19] = molecular target: Gal(b1-3)GalNAc(a1-3)[Fuc(a1-2)]Gal(b1-4)Glc
Outline: as §1

[20] = molecular target: Gal(b1-3)GalNAc(a1-3)[Fuc(a1-2)]Gal(b1-4)GlcNAc
Outline: as §1

[21] = molecular target: Gal(b1-3)GalNAc(b1-3)Gal
Outline: as §1

[22] = molecular target: Gal(b1-3)GalNAc(b1-3)Gal(a1-4)Gal(b1-4)Glc
Outline: as §1

[23] = molecular target: Gal(b1-3)GalNAc(b1-4)Gal(b1-4)Glc
Outline: as §1

[24] = molecular target: Gal(b1-3)GalNAc(b1-4)[Neu5Ac(a2-3)]Gal(b1-4)Glc
Outline: as §1

[25] = molecular target: Gal(b1-3)GlcNAc
Outline: as §1

[26] = molecular target: Gal(b1-3)[Fuc(a1-4)]GlcNAc
Outline: as §1

[27] = molecular target: Gal(b1-3)[Neu5Ac(a2-6)]GalNAc
Outline: as §1

[28] = molecular target: Gal(b1-3)[Neu5Ac(b2-6)]GalNAc
Outline: as §1

[29] = molecular target: Gal(b1-4)GalNAc(b1-3)[Fuc(a1-2)]Gal(b1-4)GlcNAc
Outline: as §1

[30] = molecular target: Gal(b1-4)GlcNAc(b1-2)[Gal(b1-4)GlcNAc(b1-6)]Man(a1-6)[Gal(b1-4)GlcNAc(b1-2)Man(a1-3)]Man(b1-4)GlcNAc(b1-4)[Fuc(a1-6)]GlcNAc
Outline: as §1

[31] = molecular target: Gal(b1-4)GlcNAc(b1-3)Gal(b1-4)GlcNAc(b1-2)[Gal(b1-4)GlcNAc(b1-3)Gal(b1-4)GlcNAc(b1-6)]Man(a1-6)[Gal(b1-4)GlcNAc(b1-3)Gal(b1-4)GlcNAc(b1-2)Man(a1-3)]Man(b1-4)GlcNAc(b1-4)[Fuc(a1-6)]GlcNAc
Outline: as §1

[32] = molecular target: GalNAc(b1-3)GlcNAc
Outline: as §1

[33] = molecular target: GalNAc3S(b1-4)GlcNAc
Outline: as §1

[34] = molecular target: Glc(b1-4)Glc
Outline: as §1

[35] = molecular target: GlcNAc(a1-3)Gal(b1-4)GlcNAc
Outline: as §1

[36] = molecular target: GlcNAc(b1-2)[GlcNAc(b1-4)]Man(a1-3)[GlcNAc(b1-4)][GlcNAc(b1-2)[GlcNAc(b1-6)]Man(a1-6)]Man(b1-4)GlcNAc(b1-4)[Fuc(a1-6)]GlcNAc
Outline: as §1

[37] = molecular target: GlcNAc(b1-3)Gal(b1-4)GlcNAc(b1-3)Gal(b1-4)GlcNAc(b1-2)Man(a1-3)[GlcNAc(b1-3)Gal(b1-4)GlcNAc(b1-3)Gal(b1-4)GlcNAc(b1-2)Man(a1-6)]Man(b1-4)GlcNAc(b1-4)[Fuc(a1-6)]GlcNAc
Outline: as §1

[38] = molecular target: GlcNAc(b1-3)[GlcNAc(b1-6)]GalNAc
Outline: as §1

[39] = molecular target: Kdn(a2-6)Gal(b1-4)GlcNAc
Outline: as §1

[40] = molecular target: Man(a1-2)Man(a1-3)[Man(a1-6)]Man(a1-6)[Man(a1-2)Man(a1-3)]Man(b1-4)GlcNAc(b1-4)GlcNAc
Outline: as §1

[41] = molecular target: Man(a1-3)[Man(a1-6)]Man(a1-6)[Man(a1-3)]Man(b1-4)GlcNAc(b1-4)GlcNAc
Outline: as §1

[42] = molecular target: Neu5Ac(a2-3)Gal(b1-3)GalNAc6S
Outline: as §1

[43] = molecular target: Neu5Ac(a2-3)Gal(b1-3)GlcNAc(b1-4)Gal(b1-4)Glc
Outline: as §1

[44] = molecular target: Neu5Ac(a2-3)Gal(b1-3)GlcNAc(b1-6)GalNAc
Outline: as §1

[45] = molecular target: Neu5Ac(a2-3)Gal(b1-4)Glc
Outline: as §1

[46] = molecular target: Neu5Ac(a2-3)Gal(b1-4)GlcNAc(b1-2)[Neu5Ac(a2-3)Gal(b1-4)GlcNAc(b1-4)]Man(a1-3)[GlcNAc(b1-4)][Neu5Ac(a2-3)Gal(b1-4)GlcNAc(b1-4)Man(a1-6)]Man(b1-4)GlcNAc(b1-4)GlcNAc
Outline: as §1

[47] = molecular target: Neu5Ac(a2-3)Gal(b1-4)GlcNAc(b1-3)Gal
Outline: as §1

[48] = molecular target: Neu5Ac(a2-3)Gal(b1-4)GlcNAc(b1-3)Gal(b1-4)GlcNAc(b1-3)Gal(b1-4)GlcNAc
Outline: as §1

[49] = molecular target: Neu5Ac(a2-3)GalNAc
Outline: as §1

[50] = molecular target: Neu5Ac(a2-6)Gal(b1-4)GlcNAc(b1-2)Man(a1-3)[Gal(b1-4)GlcNAc(b1-2)Man(a1-6)]Man(b1-4)GlcNAc(b1-4)GlcNAc
Outline: as §1

[51] = molecular target: Neu5Ac(a2-6)GalNAc(b1-4)GlcNAc6S
Outline: as §1

[52] = molecular target: Neu5Ac(a2-8)Neu5Ac(a2-3)[Gal(b1-3)GalNAc(b1-4)]Gal(b1-4)Glc
Outline: as §1

[53] = molecular target: Neu5Ac(a2-8)Neu5Ac(a2-8)Neu5Ac
Outline: as §1

[54] = molecular target: Neu5Gc(a2-6)GalNAc
Outline: as §1

B1: Epa3 (Candida glabrata), Q6VBI8_CANGB (protein)
chain: MGSSHHHHHHSSGLVPRGSHMNDLGFSLFEKRELSSQNPFGYPIGCSPQDVAIIPGLTMELYSYPIVSGTPPNCYDASYVDPEYPRTGYLKRKMVGKSTGVTGNLNYKYSVEKACMVKYGNLPAGYNYNEPLTVSNFTMILYGYFKAQTTGLHTFFVNADDLLYINFGAGNAFDCCKREDSKTKLGEYVAYDIWHVDSSKNKVSLFLEKDLYYPIRMFFNNIGKDSSLDLSFSVNGATDQISDFSGYLYSVPDQPDTCPAHIGYDTTCR
glycan array binding signal (z-score) [1]: -0.314 | glycan array binding signal (z-score) [2]: 0.01 | glycan array binding signal (z-score) [3]: -0.32 | glycan array binding signal (z-score) [4]: 0.042 | glycan array binding signal (z-score) [5]: 0.047 | glycan array binding signal (z-score) [6]: 0.718 | glycan array binding signal (z-score) [7]: -0.262 | glycan array binding signal (z-score) [8]: 0.004 | glycan array binding signal (z-score) [9]: -0.263 | glycan array binding signal (z-score) [10]: 0.123 | glycan array binding signal (z-score) [11]: -0.201 | glycan array binding signal (z-score) [12]: -0.205 | glycan array binding signal (z-score) [13]: -0.246 | glycan array binding signal (z-score) [14]: 2.94 | glycan array binding signal (z-score) [15]: 0.843 | glycan array binding signal (z-score) [16]: -0.23 | glycan array binding signal (z-score) [17]: 3.61 | glycan array binding signal (z-score) [18]: 2.99 | glycan array binding signal (z-score) [19]: 3.57 | glycan array binding signal (z-score) [20]: 3.87 | glycan array binding signal (z-score) [21]: 8.62 | glycan array binding signal (z-score) [22]: 3.07 | glycan array binding signal (z-score) [23]: 17 | glycan array binding signal (z-score) [24]: 2.86 | glycan array binding signal (z-score) [25]: -0.202 | glycan array binding signal (z-score) [26]: -0.142 | glycan array binding signal (z-score) [27]: 4.98 | glycan array binding signal (z-score) [28]: 0.622 | glycan array binding signal (z-score) [29]: -0.192 | glycan array binding signal (z-score) [30]: -0.134 | glycan array binding signal (z-score) [31]: 0.064 | glycan array binding signal (z-score) [32]: -0.122 | glycan array binding signal (z-score) [33]: -0.277 | glycan array binding signal (z-score) [34]: -0.201 | glycan array binding signal (z-score) [35]: -0.2 | glycan array binding signal (z-score) [36]: -0.314 | glycan array binding signal (z-score) [37]: 0.201 | glycan array binding signal (z-score) [38]: -0.176 | glycan array binding signal (z-score) [39]: -0.334 | glycan array binding signal (z-score) [40]: -0.175 | glycan array binding signal (z-score) [41]: -0.086 | glycan array binding signal (z-score) [42]: -0.264 | glycan array binding signal (z-score) [43]: 0.022 | glycan array binding signal (z-score) [44]: -0.336 | glycan array binding signal (z-score) [45]: -0.174 | glycan array binding signal (z-score) [46]: -0.312 | glycan array binding signal (z-score) [47]: -0.282 | glycan array binding signal (z-score) [48]: -0.435 | glycan array binding signal (z-score) [49]: -0.308 | glycan array binding signal (z-score) [50]: -0.331 | glycan array binding signal (z-score) [51]: -0.236 | glycan array binding signal (z-score) [52]: 2.2 | glycan array binding signal (z-score) [53]: -0.342 | glycan array binding signal (z-score) [54]: -0.066
